For 30 compounds, Potency and activity change, negative = inhibition results are on record in PubChem BioAssay (NCATS).

Results filed as inconclusive are left out. A call without a number means that no potency is given here. Values without a mark were called inactive. Activity calls are given as the source filed them. Calls come from the whole dose curve; as a rule, active = well fitted inhibition curve with a large enough effect; inconclusive = small, poorly fitted or top-dose-only effect; inactive = no such curve, though single readings can be large or run the other way.
Potency is the fitted concentration of half-maximal effect.

For this test, the system named is Zika virus NS2B-NS3 protease (unlinked complex). Nature of the test: Primary screen GU Rhodamine qHTS for Zika virus inhibitors: Unlinked NS2B-NS3 protease assay (AID 1347159). Note: nearly all actives have a fitted effect of over 60% in size. The note with it: Recombinant ZIKV NS2B-NS3 protease, Rhodamine110 substrate fluorescence; series mostly up to 107 µM. The method, boiled down: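 Unlinked NS2B/NS3, 25 nM; Rhod110 peptide, 1.5 microM; compounds, up to 114 microM. Reaction run 15 min at RT in 10 mM Tris-HCl pH 8.0, 0.01% Tween 20; kinetic fluorescence change fitted with a 4-parameter Hill model.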
For orientation: Quantitative high-throughput screening tests each substance at several concentrations.
For the compound `CNC(=O)c1ccccc1Nc1nc(Nc2ccc(N3CCNCC3)cc2)ncc1Cl`, the Potency result was “inactive”. Turning to `CCC1C(=O)OC23C=C[C@@H]4C(C(=O)O)=CO[C@H](O[C@@H]12)[C@@H]43` (stereo not given in full), the Potency result was “inactive”. For `C/C1=C\C[C@]2(C)C(=O)C(O)=C([C@H](C)CO)[C@H]2C/C=C(\C)[C@@H](O)CC/C(C)=C/CC1`, the Potency entry was “inactive”. On the same count and under the same terms, for `CC(O)/C=C/C1(O)C(C)C(O[C@@H]2O[C@H](CO)[C@@H](O)[C@H](O)[C@H]2O)C(O)CC1(C)C` (stereo not given in full) the value was “inactive”. Take `CC[C@H](NC(=O)[C@H](CS(=O)(=O)CC1CC1)N[C@@H](c1ccc(F)cc1)C(F)(F)F)C(=O)C(=O)NC1CC1`: the Potency entry was “inactive”. On the same count and under the same terms, for `CC[C@@](C)(Nc1ccnc(-c2c[nH]c3ncccc23)n1)C(=O)NCC(F)(F)F` the value was “inactive”. Regarding `CC(=O)O[C@@H](CO[C@@H]1O[C@H](CO)[C@H](O)[C@H](O)[C@H]1O)[C@]1(C)C=C2CC[C@@H]3C(C)(C)[C@@H](O)CC[C@@]3(C)[C@@H]2CC1`, the Potency result is “inactive”. On the same count and under the same terms, for `CN(C)C/C=C/C(=O)Nc1cccc(C(=O)Nc2ccc(Nc3nccc(-c4cccnc4)n3)cc2)c1` the value was 79.4 µM (active). As for `CC(C)(C(=O)NCC(F)(F)C(F)(F)F)C(=O)NC1C(=O)Nc2ccccc2-c2ccccc21` (stereo not given), the Potency result is “inactive”. Same read-out and setting: the result for `CC1COC2(OC3CC4C5CC(O[C@@H]6O[C@H](C)[C@@H](O[C@@H]7O[C@@H](C)[C@H](O)[C@@H](O)[C@H]7O)[C@H](O)[C@H]6O)C6CC(O)CCC6(C)C5CCC4(C)C3C2C)C(O)C1` (stereo not given in full) reads “inactive”; that for `C=C1CCCC2(C)CC3(OC)OC(=O)C(C)=C3CC12` (stereo not given), “inactive”; that for `OC/C=C/c1ccc(O[C@@H]2O[C@H](CO)[C@@H](O)[C@H](O)[C@H]2O)cc1`, “inactive”. Still for that read-out and setting: the result for `O=C(O)CC(=O)OC[C@H]1O[C@@H](Oc2ccc3c(c2)OC[C@H]2c4cc5c(cc4O[C@@H]32)OCO5)[C@H](O)[C@@H](O)[C@@H]1O` reads “inactive”; that for `Cc1cc(C(=O)Nc2cccc(C(=O)Nc3cccc(C(F)(F)F)c3)c2)on1`, “inactive”; that for `Cc1ccc(-c2ccc3ncc4c(c3n2)n(C2CCN(C(=O)[C@H](C)O)CC2)c(=O)n4C)cn1`, “inactive”. With `CC1CCC2(OC1)OC1CC3C4CCC5C[C@@H](O[C@@H]6O[C@H](CO[C@@H]7OC[C@@H](O)[C@H](O)[C@H]7O)[C@H](O)[C@H](O)[C@H]6O)CC[C@]5(C)C4CC[C@]3(C)C1C2C` (stereo not given in full), the Potency entry was “inactive”. Same read-out and setting: for `C[C@@H]1C(=O)O[C@H]2[C@H](O)C34[C@H]5C[C@@H](C(C)(C)C)C36[C@@H](OC(=O)[C@@H]6O)O[C@@]4(C(=O)O5)[C@@]12O` (stereo not given in full) the value was “inactive”. Still for that read-out and setting: the result for `COc1c2ccoc2cc2oc(CO[C@@H]3O[C@H](CO)[C@@H](O)[C@H](O)[C@H]3O)cc(=O)c12` reads “inactive”. With `CC(=O)O[C@@](C)(C(=O)/C=C/C(C)(C)O)[C@H]1[C@H](O)C[C@@]2(C)[C@@H]3CC=C4[C@@H](C=C(O)C(=O)C4(C)C)[C@]3(C)C(=O)C[C@]12C`, the Potency result is “inactive”.

As to `C/C=C(\C)C(=O)O[C@@H]1CC2[C@@H](CC=C3C[C@@H](O[C@H]4C[C@H](OC)[C@H](O[C@H]5C[C@H](OC)[C@H](O[C@@H]6O[C@H](C)[C@@H](O[C@H]7C[C@H](OC)[C@H](O[C@@H]8O[C@H](CO)[C@@H](O)[C@H](O)[C@H]8O)[C@@H](C)O7)[C@H](OC)[C@H]6O)[C@@H](C)O5)[C@@H](C)O4)CC[C@@]32C)[C@@]2(O)CC[C@H](C(C)=O)[C@@]12C` (stereo not given in full), the activity change, negative = inhibition was 8.5% [at 19.1 µM]. Consider `CC(=O)C12OC(C)(C)OC1CC1C3CCC4=CC(=O)C=CC4(C)C3(F)C(O)CC12C` (stereo not given), for which the Potency entry was “inactive”. Regarding `C[C@@]12CC[C@@H]3[C@@](CC[C@H]4[C@@]3(C)CCC[C@@]4(C)C(=O)O)(CC1=O)C2`, the Potency entry is “inactive”.

Consider `C=C1C(=O)O[C@H]2[C@H]1CC/C(C)=C/CC[C@@]1(C)O[C@@H]21`, for which the Potency entry was “inactive”. For the compound `COc1cc(C2Oc3c(OC)cc(CCCO)cc3C2CO)ccc1O[C@H]1O[C@H](C)[C@@H](O)[C@H](O)[C@@H]1O` (stereo not given in full), the Potency result was “inactive”. Regarding `C[C@@H]1O[C@@H](O[C@H]2[C@H](OC(=O)[C@]34CCC(C)(C)C[C@H]3C3=CCC5[C@@]6(C)CC[C@H](O[C@@H]7O[C@H](C(=O)O)[C@@H](O)[C@H](O)[C@H]7O[C@@H]7O[C@H](CO)[C@H](O)[C@H](O)[C@H]7O)[C@@](C)(C=O)C6CC[C@@]5(C)[C@]3(C)C[C@H]4O)O[C@H](C)[C@H](O[C@@H]3O[C@H](C)[C@H](O)[C@H](O)[C@H]3O)[C@@H]2O)[C@H](O)[C@H](O)[C@H]1O[C@@H]1OC[C@@H](O)[C@H](O[C@@H]2O[C@H](CO)[C@@H](O)[C@H](O)[C@H]2O)[C@H]1O` (stereo not given in full), the activity change, negative = inhibition is 4.39% [at 19.1 µM]. As for `CC1(C)CC[C@]2(C(=O)O[C@@H]3O[C@H](CO)[C@@H](O)[C@H](O)[C@H]3O)CC[C@]3(C)C(=CCC4[C@@]5(C)CC[C@H](O[C@@H]6O[C@H](C(=O)O)[C@@H](O)[C@H](O)[C@H]6O)[C@@](C)(CO)C5CC[C@]43C)C2C1` (stereo not given in full), the Potency result was “inactive”.

In the case of `COc1ccc2cc(C(C)C(=O)Oc3ccc(C(N)=S)cc3)ccc2c1` (stereo not given), the Potency entry was “inactive”. As to `COC(=O)CC1CC(c2ccc(O)cc2)=NO1` (stereo not given), the Potency result was “inactive”.

Take `CNC(=O)c1cc(Oc2ccc3nc(N[C@@H]4CCCC[C@H]4O)sc3c2)ccn1`: the Potency entry was “inactive”. `CC(=O)/C=C/[C@H]1[C@](C)(O)[C@@H](O)[C@H](OC(C)=O)C2C(C)(C)CCC[C@@]21C` (stereo not given in full): the Potency entry is “inactive”.
